Test results: PMC7819943, “Rice protein-binding microarrays: a tool to detect cis-acting elements near promoter regions in rice”
The full ranking holds about 68,000 sequences; the median of “fluorescence intensity (a.u.)” is about 9,100, and the highest 2% start at about 16,000. The sample as a whole holds a higher share of the highest values than the screen did.

What follows are sequences tested against OsWRKY34 (Oryza sativa, UniProt Q0JBA9 1-250) (assay: protein-binding microarray (RPBM); PBS, 2% BSA, 51.3 ng/ul salmon testes DNA, 50 uM zinc acetate, 200 nM TF, 25 C, 1 h; high values mean tight binding). Conditions: protein: recombinant; tags: N-terminal polyhistidine and DsRed monomer fusion (pET32a); label: CyDye5-dUTP incorporated in the synthesized complementary strand; 3' TTTTT single-stranded linker to array surface; dsDNA, one strand shown.
OsWRKY34, sequence (Q0JBA9 entry or part of it): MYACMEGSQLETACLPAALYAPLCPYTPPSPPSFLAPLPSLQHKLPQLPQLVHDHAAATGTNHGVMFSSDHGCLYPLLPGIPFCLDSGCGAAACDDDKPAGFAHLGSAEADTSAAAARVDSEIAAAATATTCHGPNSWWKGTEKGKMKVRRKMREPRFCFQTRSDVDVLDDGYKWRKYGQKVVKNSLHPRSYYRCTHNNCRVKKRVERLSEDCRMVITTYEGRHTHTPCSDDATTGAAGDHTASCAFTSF
Method in brief: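 Transcription factors, each fused N-terminally to a polyhistidine tag and DsRed, were expressed in E. coli BL21-CodonPlus and purified on Ni–NTA. A custom Agilent array was made double-stranded by primer extension with Cy5-dUTP and blocked with 2% BSA. It was incubated with 200 nM protein in PBS, 2% BSA, salmon testes DNA and 50 µM zinc acetate at 25 °C for 1 h, then washed. The binding signal is per-feature fluorescence intensity (arbitrary units) read on an Axon 4000B scanner.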
With “ATTTTTTTTGTCAAACTGCCACGAAAGCGTCACGTTAATACGGAGTCACCTAGTGCAG” the binding signal was 8240 fluorescence intensity (a.u.). “GCGTGCTAAACCCTTGTGATCCGTGTATTTAACCACCTTCCGGAGTCACCTAGTGCAG” was tested, and the binding signal was 11700 fluorescence intensity (a.u.). In the case of “GTTTCATAATCCTGTGTTCTTTTTGTTTACTATGGTTTTGCGGAGTCACCTAGTGCAG”, the binding signal was 11000 fluorescence intensity (a.u.). “GGAGGCGGTGGTGTTGGAGTTGGAGGGCGCGTGGAGGTGGCGGAGTCACCTAGTGCAG” was tested, and the binding signal was 12900 fluorescence intensity (a.u.). In the case of “CAGTGTAGGGGAGAGAGAGAGAGAGTGGGGTAGAGGGATGCGGAGTCACCTAGTGCAG”, the binding signal was 8980 fluorescence intensity (a.u.). With “ATCCTTTTCTTTGGCAGTCCTTGATCCCAGATCCACATTTCGGAGTCACCTAGTGCAG” the binding signal was 9820 fluorescence intensity (a.u.). In the case of “CACTTCACCTTTTTTGCAAGATGCTACTACTAATTACTAACGGAGTCACCTAGTGCAG”, the binding signal was 10400 fluorescence intensity (a.u.). With “TTGCAAAATTTAAAATTATGTTGTCATTGTAATATATTTTCGGAGTCACCTAGTGCAG” the binding signal was 8440 fluorescence intensity (a.u.). In the case of “ACTCCCTTGCTTTTTCTCGCTATCAATCACAATAATCCAACGGAGTCACCTAGTGCAG”, the binding signal was 9590 fluorescence intensity (a.u.). “TCGTTTCTTTGCCAGCTGCGCATCCATTCAGCCGGTCGTACGGAGTCACCTAGTGCAG” was tested, and the binding signal was 12700 fluorescence intensity (a.u.). For “GTATGGTACAGCACATTTCTCTGTTCAAGTGTTCATTATGCGGAGTCACCTAGTGCAG”, the binding signal was 8610 fluorescence intensity (a.u.). For “TCGTAGGGTGCGGGGTGGCTGCCTGTCTCCTTCGCCTCGCCGGAGTCACCTAGTGCAG”, the binding signal was 9680 fluorescence intensity (a.u.). In the case of “TAACCAGAGTAAATTTTTGGCCAACTTAAGTGCTTTCATACGGAGTCACCTAGTGCAG”, the binding signal was 9070 fluorescence intensity (a.u.). In the case of “TATCATTATGTCCGAACGGTATACCTTCTTGTATCATTTCCGGAGTCACCTAGTGCAG”, the binding signal was 11200 fluorescence intensity (a.u.). With “GTGGCCGGCGGCGTTCGGGCGTGGGCGGGGAGGCCGGATCCGGAGTCACCTAGTGCAG” the binding signal was 13700 fluorescence intensity (a.u.). For “ATCTGTACAGTTTGTGACTAATTTGCAAGACGAATCTTTTCGGAGTCACCTAGTGCAG”, the binding signal was 11500 fluorescence intensity (a.u.). “TATCTTAGGGCATGTTTGGTTGTACGGATCGTACCTGACTCGGAGTCACCTAGTGCAG” was tested, and the binding signal was 9620 fluorescence intensity (a.u.). For “GCGCGGCGCGGCGGGACGGGGTGGGGCGAGGGCAGCAGCGCGGAGTCACCTAGTGCAG”, the binding signal was 8520 fluorescence intensity (a.u.). In the case of “CTTTTCCATTTCCATGCATTCTTTGATCATCAAGTGATCACGGAGTCACCTAGTGCAG”, the binding signal was 12100 fluorescence intensity (a.u.). For “CACACATAAACTTTTAACTTTTTTATCACATCGTTTTAATCGGAGTCACCTAGTGCAG”, the binding signal was 8490 fluorescence intensity (a.u.). With “CATATACTCTATCCGTTTCTAAATATTTGACGCCGTTGACCGGAGTCACCTAGTGCAG” the binding signal was 16200 fluorescence intensity (a.u.). With “CCCGGCGTCCTCCTGCTTCCCACCGCATCGTCGCTCGCCGCGGAGTCACCTAGTGCAG” the binding signal was 8120 fluorescence intensity (a.u.). In the case of “CTAAATATTTAACGCTGTTGACTTTTTAAAACATATTTGACGGAGTCACCTAGTGCAG”, the binding signal was 9280 fluorescence intensity (a.u.). In the case of “TGCCATCTCCTTCGCCATTGGAGCTCACCACACACTCGCTCGGAGTCACCTAGTGCAG”, the binding signal was 9660 fluorescence intensity (a.u.). In the case of “GGTGTGTTTGGCAAATGAGTTATGAGAGGTGTGATTGTTACGGAGTCACCTAGTGCAG”, the binding signal was 8860 fluorescence intensity (a.u.). “GAGGAGGAGGTGGAGCTACTGGTGGTGGTGGTGGTGGTGGCGGAGTCACCTAGTGCAG” was tested, and the binding signal was 16200 fluorescence intensity (a.u.). “GGACATTTGGAACTGATTACTCCTACTACTCTAGTGAAAACGGAGTCACCTAGTGCAG” was tested, and the binding signal was 8400 fluorescence intensity (a.u.). With “GGGTGGGAGGGAGGGAGTACATGGTAAGGCCATTCAACAGCGGAGTCACCTAGTGCAG” the binding signal was 20200 fluorescence intensity (a.u.). In the case of “GGAATTTCTCAGCTCACACGAGTCACGGACCCACCACCACCGGAGTCACCTAGTGCAG”, the binding signal was 8960 fluorescence intensity (a.u.). With “CGAGGGTTTGGGAGTCGGGGAATTCGGGGTTTGGGGCCGCCGGAGTCACCTAGTGCAG” the binding signal was 26700 fluorescence intensity (a.u.). “CTGTTGGTCAATCGCCGAACTTACCGCCGCGCCGGCCATGCGGAGTCACCTAGTGCAG” was tested, and the binding signal was 9410 fluorescence intensity (a.u.). In the case of “TGAGTTTGTTTGCTGGGTTGGTTCGTGCGTTTTCTTGGATCGGAGTCACCTAGTGCAG”, the binding signal was 18800 fluorescence intensity (a.u.). With “GAGGAGGTTGGGTTCTTGATCGGTGTCGGATTTTTGGTTGCGGAGTCACCTAGTGCAG” the binding signal was 10800 fluorescence intensity (a.u.). With “AGTAATTTATGTTTGACTATTTTTTTAAAAATTTTTTATGCGGAGTCACCTAGTGCAG” the binding signal was 10800 fluorescence intensity (a.u.). For “AGAGAGAGGTTGCTGTTTCGATGCGTATTTCTGCAGCTTTCGGAGTCACCTAGTGCAG”, the binding signal was 10100 fluorescence intensity (a.u.). In the case of “AACTTCGCAAGAGGCATGCTCTCCAGCCTCAATTTTCATGCGGAGTCACCTAGTGCAG”, the binding signal was 8410 fluorescence intensity (a.u.). For “GGCCATCATCATTTGTTCCTCATCTTACTCTAGCTTCTCCCGGAGTCACCTAGTGCAG”, the binding signal was 9470 fluorescence intensity (a.u.). With “ACTTTTTAAAACATGTTTGACCGTTCATCTTATTCAAAAACGGAGTCACCTAGTGCAG” the binding signal was 8410 fluorescence intensity (a.u.). In the case of “CTTCGTGTTCGTCGTGGTCTCTTGTTTCTTCTTCTTCTTCCGGAGTCACCTAGTGCAG”, the binding signal was 22000 fluorescence intensity (a.u.). With “TACTCCTCGTCATTTTGGTTTTGGTTTTGGTTTGGGTGGTCGGAGTCACCTAGTGCAG” the binding signal was 10400 fluorescence intensity (a.u.). With “CTCCTACTGCCTACCGCCGACGCAGAACTCCGTGGGTTACCGGAGTCACCTAGTGCAG” the binding signal was 8210 fluorescence intensity (a.u.). With “TTTCTTGTTTTCTTCTCATTCTTCTTTTTTTTCTTTCTTCCGGAGTCACCTAGTGCAG” the binding signal was 14700 fluorescence intensity (a.u.). “TACTTCCTTTGTCCCTAAATATTTGATGCCGTTGACTTTTCGGAGTCACCTAGTGCAG” was tested, and the binding signal was 23900 fluorescence intensity (a.u.). With “TTCTTTTTCGTTTTCTTCTCATTCTTCTTTTTTTTCCTTTCGGAGTCACCTAGTGCAG” the binding signal was 14300 fluorescence intensity (a.u.). “GAGGGAGGGAGGGAGGGAGACCGCGAGTGTGAGTGACTGCCGGAGTCACCTAGTGCAG” was tested, and the binding signal was 10200 fluorescence intensity (a.u.). For “GCATATAATTAGTTTACCATGGCTTTAATCAATCATATGCCGGAGTCACCTAGTGCAG”, the binding signal was 29300 fluorescence intensity (a.u.). In the case of “GGTTGGGTGTTTTTGCTTCTCTTGTAGTCTTTGTGTAGAACGGAGTCACCTAGTGCAG”, the binding signal was 21500 fluorescence intensity (a.u.). With “CCTTCGATTGACCTCCTCATCCTCTTCCCCTGCTTTCTTTCGGAGTCACCTAGTGCAG” the binding signal was 9720 fluorescence intensity (a.u.). In the case of “TTTTTTTTTCCTTTTGCTGACATGCATTATGTTTTCTATTCGGAGTCACCTAGTGCAG”, the binding signal was 10000 fluorescence intensity (a.u.). For “TTCTAAATTTGAAACGGTTTTATGACTTCTTTTCAGCGTTCGGAGTCACCTAGTGCAG”, the binding signal was 8520 fluorescence intensity (a.u.). In the case of “TTGACTTTTTAGCACATGTTTGACCGTTCGTCTTATTCAACGGAGTCACCTAGTGCAG”, the binding signal was 8480 fluorescence intensity (a.u.). For “TACTTGCACTTTACTATATTCTTGCTGTTACGCACCACATCGGAGTCACCTAGTGCAG”, the binding signal was 14600 fluorescence intensity (a.u.). In the case of “CCCACCGCTCCTCCGCGCCACGCTTCCTCGCCGCGCGCGCCGGAGTCACCTAGTGCAG”, the binding signal was 8390 fluorescence intensity (a.u.). “TCCTGTGCCTCTCTCATGGTGTGGGTGTCTGTGTCTTTGACGGAGTCACCTAGTGCAG” was tested, and the binding signal was 9040 fluorescence intensity (a.u.). With “TTTGGTTCACGCGGCGCGGGCGGGGAGTGGGAGGGGCATGCGGAGTCACCTAGTGCAG” the binding signal was 24100 fluorescence intensity (a.u.).
